# Test results from PubChem BioAssay AID932 (The Scripps Research Institute Molecular Screening Center, 2007).
# Out of some 200,000 compounds screened, about 5,100 (2.5%) were called active. For the sample, actives were picked, then their nearest neighbours and some compounds at random. Values without a mark were called inactive.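 The calls were made as follows: active = activation above the screen-wide mean activation plus 3 SD (cut at about 130% in these data); inactive = the rest.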
# Assay: STAT1 signaling activators, primary screen, cell-based, HTS, luciferase reporter (AID 932);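 also: raw ratio to IFN-gamma control signal so 100% means no change and 0% no light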
# Details: NIH 3T3 STAT1-luciferase reporter, IFN-gamma, luminescence; at 5.5 µM; hits give high values; 100% = IFN-gamma alone, no compound
row,Structure (SMILES),activation (% of control)
1,O=C(N/N=C/c1ccc([N+](=O)[O-])cc1)C(=O)N1CCCC1,107%
2,CC1CCN(S(=O)(=O)c2ccc3ncn(CC(=O)N(C)C4CCCCC4)c(=O)c3c2)CC1,100%
3,CCOC(=O)C1CCN(CCC(=O)Nc2cccc(C)c2)CC1,98.8%
4,O=C(O)c1ccc(NS(=O)(=O)c2ccc3c(c2)C(=O)c2cc(S(=O)(=O)Nc4ccc(C(=O)O)cc4)ccc2-3)cc1,95.5%
5,CN1CCN(c2ccc(NC(=O)c3ccc4c(c3)[nH]c(=O)n4Cc3ccc(F)cc3)cc2)CC1,98.7%
6,C=CCC1(CC=C)CCCN1C(=O)CC1C(=O)NCCN1Cc1ccccc1OC (stereo not given),98.1%
7,Cc1ccc(/C=N/NC(=O)CSc2nc3ccccc3o2)cc1,111%
8,CC(O)CNCCOc1cccc(Oc2ccccc2)c1 (stereo not given),102%
9,CC(C)c1nc(CNC(=O)CC2C(=O)NCCN2Cc2ccoc2)cs1 (stereo not given),101%
10,Cc1ccc(NC(=O)C(=O)NCc2ccco2)c(C)c1,126%
11,COc1ccc(C(=S)Nc2ccccc2)cc1,118%
12,Cc1ccc(Oc2cnn(-c3ccccc3)c(=O)c2Br)cc1,108%
13,N/C(=N\OC(=O)N1c2ccccc2Sc2ccccc21)c1ccc(Br)cc1,92.7%
14,CCOC(=O)CNC(=O)c1nn(-c2cccc(OC)c2)c(=O)c2ccccc12,130% (active)
15,COc1ccc(/C(N)=N/OC(=O)CCCc2ccccc2)cc1,108%
16,COc1cc(C(=O)OCc2ccc([N+](=O)[O-])cc2)cc(OC)c1OC,104%
17,CCc1ccc(CN(C)C(=O)CCc2nnc(-c3ccc(-c4ccccc4)cc3)o2)nc1,93.4%
18,O=C(O)c1ccc(NC(=O)c2cn(-c3ccccc3)nc2-c2ccc(Cl)cc2)cc1,122%
19,O=[N+]([O-])c1cccc(Nc2c3ccccc3nc3ccccc23)c1,98%
20,Cc1occc1C(=O)N1CCCc2ccccc21,104%
21,Cc1ccc(COc2ccc(C(=O)NN)cc2)cc1,116%
22,CN(c1ccc(C(=O)NCCC2=CCCCC2)cc1)S(C)(=O)=O,158% (active)
23,O=C(O)c1ccc(NC(=O)C2CCCCC2)cc1,99.3%
24,NS(=O)(=O)c1ccc(NC(=O)COC(=O)c2ccc(Cl)nc2)cc1,103%
25,Cc1ccc(NC(=O)CC2S/C(=N/N=C3\CCCc4ccccc43)NC2=O)cc1 (stereo not given),107%

row,Structure (SMILES),activation (% of control)
1,Cn1c(=O)n(Cc2ccco2)c(=N)c2c3c(sc21)CCCC3,103%
2,CC(C)(C)NC(=O)CN1CCC(NC(=O)C23CC4CC(CC(C4)C2)C3)CC1,96.5%
3,O=C(NNC(=S)Nc1ccc(Br)cc1Cl)c1ccco1,140% (active)
4,O=C(CN1CCCCC1)Nc1ccccc1Cl,103%
5,Cc1c(C(=O)Nc2cccc(-c3nnc4n3CCCCC4)c2)oc2ccccc12,104%
6,Cc1cc2nc(SCCN3CCOCC3)[nH]c2cc1C,152% (active)
7,Clc1ccc(Nc2nc(-c3cccs3)cs2)nc1,196% (active)
8,COc1ccc(NC(=O)N2CCCC(c3nc(-c4ccc(F)cc4)no3)C2)cc1 (stereo not given),102%
9,COC(=O)c1sc(NC(=O)c2ccc(OC)cc2OC)nc1C,75.1%
10,Cc1ccc(S(=O)(=O)Nc2nc(C)cc(N/N=C/c3ccc(O)cc3)n2)cc1,95.6%
11,COc1ccc2nc(/N=C(\N)NC(=O)Nc3ccccc3)nc(C)c2c1,104%
12,S=C(Nc1cccc(Br)c1)N1CCn2cccc2C1c1cccnc1 (stereo not given),90.5%
13,CCOc1ccc(OCc2cccc(C(=O)N(CC)CC)c2)cc1,43.9%
14,Cc1cccc(CSc2nnc(NC(=O)CSc3nnc(C)s3)s2)c1,107%
15,Cc1cccc(C(=O)N2CCCN(C(=O)c3cccc(C)c3)CC2)c1,103%
16,O=C(NCc1cn2ccsc2n1)Nc1ccc(Cl)cc1,102%
17,COC(=O)COc1cccc2c(=O)n(CC(=O)NCCc3ccc(OC)c(OC)c3)ccc12,100%
18,O=C(CSc1nnnn1-c1ccc(O)cc1)N1N=C(c2ccc3ccccc3c2)CC1c1ccccc1 (stereo not given),110%
19,Cc1cc(C)nc(NS(=O)(=O)c2ccc(N/C=C\C(=O)c3cccs3)cc2)n1,135% (active)
20,O=C(c1cccc2ccccc12)N1CCN(c2ccccc2F)CC1,101%
21,O=C(Nc1nc(-c2ccc(-c3ccccc3)cc2)cs1)c1cnccn1,113%
22,Cc1ccc(C(=O)COc2cccc(NC(=O)c3ccco3)c2)cc1,93.6%
23,COc1cccc(-c2nc3cc(C)ccc3o2)c1,106%
24,C/C(CCC(=O)OC[C@H]1O[C@H](C#Cc2ccccc2)C=C[C@@H]1Oc1ccc(C)cc1)=N\OC[C@@H](O)[C@H]1O[C@@H]2OC(C)(C)O[C@@H]2[C@H]1O,106%
25,Cc1ccc(Nc2nc(-c3ccc(O)cc3O)cs2)nc1,143% (active)

row,Structure (SMILES),activation (% of control)
1,O=C(Nn1c(SCc2ccc([N+](=O)[O-])cc2)nc2ccccc2c1=O)c1ccc(F)cc1,150% (active)
2,Cc1ccc(SCC(=O)c2sc(-c3ccccc3)nc2C)cc1,102%
3,CCN1CCN(C(=O)CCN2C(=O)c3ccccc3C2=O)CC1,96.8%
4,Cc1ccc(S(=O)(=O)NCCN2CCOCC2)cc1C,96.1%
5,COC(=O)C1=C(C(=O)OC)C(c2cc([N+](=O)[O-])ccc2O)c2sc(=O)[nH]c2S1 (stereo not given),98.4%
6,CC1CCC(NC(=O)C2c3ccccc3C(=O)N2Cc2ccc3c(c2)OCO3)CC1 (stereo not given),89.6%
7,Cc1nc2ccccc2cc1C(=O)N/N=C/c1ccc([N+](=O)[O-])cc1,93.6%
8,Cc1cccc(NC(=O)Nc2cccc(Oc3c(F)c(F)c(F)c(F)c3F)c2)c1,101%
9,Cc1cccc(-n2c(C)cc(/C=N\NC(=O)c3cccs3)c2C)c1,140% (active)
10,CC(=O)Nc1ccc(S(=O)(=O)Nc2nc(-c3ccc(C(C)(C)C)cc3)cs2)cc1,99%
11,COc1ccc(/C=C2/SC(=O)N(CCCCCC(=O)Nc3ccccc3C(=O)O)C2=S)cc1,102%
12,CC(=O)c1cc(C#N)c(N2CCCCC2)nc1C,95.1%
13,Cc1cccc(NC(=O)c2cccc(C(F)(F)F)c2)c1,107%
14,c1ccc(CSc2nnc(-c3ccco3)n2Cc2ccccc2)cc1,144% (active)
15,COC(C(=O)Nc1ccc(S(=O)(=O)Nc2ccc(C)c(C)c2)cc1)c1ccccc1 (stereo not given),108%
16,CCN(CC)C(=O)C(=O)Nc1cccc(Br)c1,129% (active)
17,Cc1cc(NC(=O)Nc2ccccc2[N+](=O)[O-])no1,114%
18,Cc1ccc2cc3cc(C(=O)N4CCCCCC4)oc3nc2c1,169% (active)
19,Cc1noc(C)c1CCC(=O)O,95.1%
20,CN1C(=O)c2ccc(NC(=O)C3CCCCC3)cc2C1=O,99.6%
21,O=C(Nc1cccc(-c2nc3ncccc3o2)c1)c1ccco1,98.8%
22,Cc1ccc(-c2nc3ccccc3[nH]2)cc1N,118%
23,O=C(O)CCCCCNc1ncnc2ccc(Br)cc12,104%
24,COc1cc(/C=N\Nc2ccc([N+](=O)[O-])cn2)ccc1OCC(=O)O,98%
25,Cn1cc(/C=C/c2nc3ccccc3c(=O)n2-c2cccc([N+](=O)[O-])c2)c2ccccc21,85.4%

row,Structure (SMILES),activation (% of control)
1,COCCOCCn1cnc2ccccc21,104%
2,COC(=O)CSc1ccc2nnc(CCNS(=O)(=O)c3ccc(C)cc3)n2n1,96.4%
3,CC(C)(C)NC(=O)Cn1nnc(-c2ccccc2Cl)n1,142% (active)
4,CCOc1ccc(C(=O)NC2CCN(CC(=O)NCc3cccs3)CC2)cc1,105%
5,N=C1C(=O)OCC1c1ccccc1NC(=O)CN1CCCCC1 (stereo not given),86.4%
6,Cc1cccc(CSc2ccc(-c3cccs3)nn2)c1,130% (active)
7,Cc1ccc(NC(=O)Nc2ccc3oc(C)nc3c2)cc1,177% (active)
8,CCOC(=O)c1c(C)n(C)c2ccc(OC)c(NS(=O)(=O)CC)c12,111%
9,CC(=O)COc1ccc2c(-c3ccccc3)cc(=O)oc2c1,109%
10,O=S(=O)(c1cccc(C(F)(F)F)c1)N1CCN(c2cnccn2)CC1,108%
11,COC(=O)CSc1nc(C)c2ccc(OC)cc2n1,108%
12,O=C(Nc1ccc(Cl)cc1)C1c2cccc[n+]2CC(=O)N1Cc1ccc2c(c1)OCO2 (stereo not given),101%
13,CCNC(=O)NNC(=O)C1CC(c2cccs2)=NO1 (stereo not given),100%
14,Clc1ccc(-c2cc(C3CCNCC3)[nH]n2)c(Cl)c1,135% (active)
15,COC(=O)N/N=C/c1ccc(/C=N/NC(=O)OC)cc1,103%
16,COc1cc(NC(=O)c2ccc3c(c2)OCO3)ccc1NC(=O)c1cccs1,101%
17,Brc1ccc2nc(N3CCCC3)sc2c1,134% (active)
18,CCNc1nc(NC(C)C)nc(N2CC(=O)N(CC(=O)OCC)C2=N)n1,93.2%
19,COc1ccc2c(c1)CCc1c(C(=O)Nc3c(C)n(C)n(-c4ccccc4)c3=O)noc1-2,106%
20,Cc1cc(C)cc(C(=O)NC2C(=O)N3C(C(=O)O)=C(CSc4nnc(C)s4)CSC23)c1 (stereo not given),93.1%
21,COc1ccc(-n2nnnc2-c2nc3ccccc3s2)cc1,166% (active)
22,COc1ccc(C=Nc2cccc3ncccc23)cc1,99.7%
23,CCS(=O)(=O)n1nc(-c2ccccc2)nc1SCc1ccccc1,130% (active)
24,COc1cc(NC(=O)c2cccs2)ccc1NC(=O)c1ccccc1Cl,109%
25,Cc1cc(C)c2nc(NC(=O)C3CCCO3)sc2c1 (stereo not given),151% (active)
